ASM inhibitor: inhibitors of human secretory acid sphingomyelinase | placental ASM, HMU-PC fluorogenic substrate, 60 min | Potency, µM (series often up to 57.5 µM), for inactives: at the top dose activity change, negative = inhibition, most hits filed as inhibitors | 340,000 compounds, 0.006% hits | AID 504937; further: potency means the concentration at half of the fitted maximal effect
Target sequence (P17405 47-631 limits assumed): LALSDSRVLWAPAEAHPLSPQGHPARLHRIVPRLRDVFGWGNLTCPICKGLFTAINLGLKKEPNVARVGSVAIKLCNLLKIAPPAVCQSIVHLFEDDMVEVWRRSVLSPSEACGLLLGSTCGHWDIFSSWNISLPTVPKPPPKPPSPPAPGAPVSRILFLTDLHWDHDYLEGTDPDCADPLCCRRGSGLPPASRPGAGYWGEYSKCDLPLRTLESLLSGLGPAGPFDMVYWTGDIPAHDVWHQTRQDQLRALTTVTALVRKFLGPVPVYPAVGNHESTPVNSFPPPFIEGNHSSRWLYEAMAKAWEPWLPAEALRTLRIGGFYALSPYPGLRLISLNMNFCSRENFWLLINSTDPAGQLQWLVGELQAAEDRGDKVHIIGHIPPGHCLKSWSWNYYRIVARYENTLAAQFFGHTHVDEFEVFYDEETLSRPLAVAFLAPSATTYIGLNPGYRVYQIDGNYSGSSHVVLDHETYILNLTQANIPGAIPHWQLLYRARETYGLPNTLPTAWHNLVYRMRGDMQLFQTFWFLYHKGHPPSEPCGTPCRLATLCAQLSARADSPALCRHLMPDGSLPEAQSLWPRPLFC
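HMU-PC0 cleavage (9 uM final) by human placental ASM, 60 min at 37 °C following 10 min compound exposure at RT; stopped at pH 10, fluorescence Ex 386/Em 447 nm.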
Giardia killer: Giardia lamblia killing; Giardia lamblia trophozoite viability; activity change, % at 7.66 µM, hits read low; 340,000 compounds, 0.15% hits; AID 540267; in the data active means activity change below about -80%; inconclusive means between about -30% and that limit;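 further: parasites exposed to compound for two days anaerobically before the ATP read; on the % scale 0 is the no-effect control and ±100 the full control effect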
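Luminescent ATP signal served as the viability read-out, measured 15-30 min after adding ATP detection reagent to trophozoites that had been incubated with compounds for 48 hrs at 37 deg C anaerobically at 100 cells/well.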
KB-3-1 cytotox: KB-3-1 parental cell cytotoxicity. KB-3-1 viability, CellTiter-Glo ATP luminescence, 72 h. Potency, µM (series often up to 46.1 µM), most hits filed as cytotoxic. 400,000 compounds, 1.4% hits. AID 1347075; further: potency means the concentration at half of the fitted maximal effect; on the % scale 0 is the no-effect control and ±100 the full control effect; nearly all actives have a fitted effect of over 60% in size
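KB-3-1 parental drug-naive adenocarcinoma cells in DMEM/10% FBS, incubated 72 h at 37 C with pin-transferred compounds across a concentration series. Viability by CellTiter-Glo luminescence; concentration-response curves fitted after normalization.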
KB-V1 cytotox: KB-V1 MDR subline cytotoxicity; KB-V1 MDR cells viability, CellTiter-Glo, 72 h; Potency, µM (doses to about 46.1 µM), actives largely listed as cytotoxic; 400,000 compounds, 3.4% hits; further: potency means the concentration at half of the fitted maximal effect; on the % scale 0 is the no-effect control and ±100 the full control effect; nearly all actives have a fitted effect of over 60% in size
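Potencies derive from concentration-effect curves fitted to normalized luminescence (CellTiter-Glo) of KB-V1 cells treated for 72 h at 37 degrees C in phenol-red-free DMEM containing 10% FBS.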
MCF10A rerep: induces DNA re-replication in MCF 10a normal breast cells; MCF 10A DNA re-replication, Hoechst nuclear intensity, 48 h; Potency, µM (highest dose often 46.1 µM), for the others: top-dose activity, positive = re-replication, usual class: activators; 350,000 compounds, 2.9% hits; further: potency means the concentration at half of the fitted maximal effect; % of control where 0% means no effect; nearly all actives have a fitted effect of over 50% in size
SW480 rereplic: induces DNA re-replication in SW480 colon adenocarcinoma cells; SW480 DNA re-replication, Hoechst DNA content imaging, 48 h; Potency, µM (series often up to 46.1 µM), without a hit: at the highest dose re-replication activation, hits mostly activators; 340,000 compounds, 1.8% hits; further: potency means the concentration at half of the fitted maximal effect; % of control where 0% means no effect; nearly all actives have a fitted effect of over 55% in size
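First, 250 cells per well were seeded. Next, compound or vehicle (23 nL) was pinned in, plates sat 48 hr at 37 C. Finally Hoechst was added for 40 min before fluorescence scanning.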
Numbers without * were called inactive; i = inactive; u = inconclusive; x = no result given; [ ] = another dose, or the depositor's remark. A selection: hits, their analogues and other compounds. The true share with any hit is near 6.9%. Unless noted, the call rests on the fitted dose curve; in most records, active means well fitted curve in the direction sought with a large enough effect; inconclusive means small, poorly fitted or top-dose-only effect, or another doubt; inactive means no such curve, though single readings can be large; an effect the other way counts as inactive or inconclusive.

SMILES | ASM inhibitor | Giardia killer | KB-3-1 cytotox | KB-V1 cytotox | MCF10A rerep | SW480 rereplic
COC(=O)C(NC(=O)C(C)NC(=O)OCc1ccccc1)C(C)C (centres undefined) | 1% | -5 | i | i | 3% | -12%
CCCCCn1c(N)c(-c2nc3ccccc3s2)c2c([N+](=O)[O-])nn(CC)c(=O)c21 | -11% | -6 | i | 18µM* | 2.9µM* | 0%
O=C(CSc1cccc[n+]1[O-])N1CCCCCC1 | -2% | -7 | i | i | 0% | -1%
CN(C)c1ccc(/C=N/OC(=O)Nc2ccccc2Cl)cc1 | -1% | 6 | 23µM* | u | 1% | -1%
COc1ccc(OCC(=O)NNC(=O)C(=O)Nc2ccccc2)cc1 | -3% | 9 | i | i | 22% | -25%
Clc1ccc(-c2cn(-c3ccccc3)c3[n+]2CCS3)cc1 | -3% | -13 | 13µM* | i | 14% | 9%
Cn1nc(C(F)(F)F)c(C(=O)Nc2ccc(F)cc2F)c1Sc1cccc(C(F)(F)F)c1 | -7% | -20 | u | 13µM* | 10% | -5%
CCn1c2ccccc2c2cc(NC(=O)c3ccc(C)c([N+](=O)[O-])c3)ccc21 | 2% | 4 | u | i | -1% | -3%
COc1ccc(-c2nc(-c3ccc(NC(=O)c4ccc(Br)o4)cc3)no2)cc1OC | -4% | -2 | i | i | 2.6µM* | 15%
COc1ccc(-c2nc3ccccn3c2NC2CCCCC2)cc1SC1CCCCC1 | i | 18 | u | i | 12µM* | u
CCC(C(=O)Nc1ccccc1C(=O)OC)n1c(C)c2cnn(-c3ccccc3)c(=O)c2c1C (centres undefined) | x | x | i | i | x | x
CCN(CC)C(=O)C(C)N(C#N)c1nc(NC(C)C)nc(NC(C)C)n1 (centres undefined) | 1% | 9 | i | 9.2µM* | 4% | 2%
C=CCNC(=S)N/N=C/c1ccc(N(CC)Cc2ccccc2)cc1 | 277% | 10 | u | 13µM* | u | 18µM*
CCOC(=O)c1noc2nc(C)n(CC(=O)Nc3ccc(Br)cc3C)c(=O)c12 | x | x | i | i | x | x
CCOC(=O)c1ccc(N2C(=O)c3n[nH]c(C)c3C2c2ccccn2)cc1 (centres undefined) | -6% | 37 | i | i | 3% | -2%
Cn1c(=O)c2c(nc(CN3CCN(c4ccccc4)CC3)n2Cc2c(F)cccc2Cl)n(C)c1=O | u | 11 | i | u | 5% | -3%
COC(=O)c1cc(=O)n(Cc2cccs2)c(=Nc2ccccc2)s1 | -13% | -4 | i | u | 10µM* | 6%
CCOC(=O)C1=C(O)c2ccccc2C(=O)/C1=C\c1ccc(C)cc1 | 2% | -3 | u | u | 21µM* | u
Cc1ccc(CN(Cc2ccco2)C(=O)c2cccc(C)c2)cc1 | x | x | i | i | x | x
COc1ccc(-c2cn(Cc3ccc4ccccc4c3)nn2)cc1 | -14% | 0 | i | i | -21% | -16%
CCc1ccc(Nc2nc3ccccc3c3nnc(C)n23)cc1 | x | x | i | i | x | x
CCNC(=S)NNC(=O)c1cc(-c2cccc(OCC)c2)nc2ccccc12 | -1% | 4 | i | i | 1% | -14%
COCCCn1c(=N)c(C(=O)NC2CCCC2)cc2c(=O)n3cccc(C)c3nc21 | x | x | i | i | x | x
